# The supplement of paper PMC8728848
# The full list was thinned out, with the strongest signals kept by preference.
# What was measured:
# Assay in all cases: glycan array binding signal (z-score within array); higher = stronger binding
# Settings in all cases: glycan notation: IUPAC condensed, linker removed
# [1] = target: Fuc(a1-2)Gal(b1-3)GlcNAc(b1-2)Man(a1-3)[Fuc(a1-2)Gal(b1-3)GlcNAc(b1-2)Man(a1-6)]Man(b1-4)GlcNAc(b1-4)[Fuc(a1-6)]GlcNAc
# How it was run: (§1)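 From the Consortium for Functional Glycomics database, 3228 arrays were curated, keeping only those whose protein sequence was available. Binding is given as a within-array Z-score averaged across arrays sharing a protein sequence and across linkers. Negative Z-scores can be read as non-binding.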
# [2] = target: Fuc(a1-2)Gal(b1-3)GlcNAc(b1-3)[Fuc(a1-2)Gal(b1-3)GlcNAc(b1-6)]GalNAc
# How it was run: as §1
# [3] = target: Fuc(a1-2)Gal(b1-3)GlcNAc(b1-3)[Gal(b1-4)GlcNAc(b1-6)]Gal(b1-4)Glc
# How it was run: as §1
# [4] = target: Fuc(a1-2)Gal(b1-3)GlcNAc(b1-3)[Neu5Ac(a2-6)Gal(b1-4)GlcNAc(b1-6)]Gal(b1-4)Glc
# How it was run: as §1
# [5] = target: Fuc(a1-2)Gal(b1-3)[Fuc(a1-4)]GlcNAc(b1-2)Man(a1-3)[Fuc(a1-2)Gal(b1-3)[Fuc(a1-4)]GlcNAc(b1-2)Man(a1-3)]Man(b1-4)GlcNAc(b1-4)GlcNAc
# How it was run: as §1
# [6] = target: Fuc(a1-2)Gal(b1-4)[Fuc(a1-3)]GlcNAc(b1-3)[Neu5Ac(a2-6)Gal(b1-4)GlcNAc(b1-6)]Gal(b1-4)Glc
# How it was run: as §1
# [7] = target: Fuc(a1-2)[Gal(a1-3)]Gal(b1-3)GalNAc(b1-3)Gal(a1-4)Gal(b1-4)Glc
# How it was run: as §1
# [8] = target: Fuc(a1-2)[Gal(a1-3)]Gal(b1-4)GlcNAc(b1-2)Man(a1-3)[Fuc(a1-2)[Gal(a1-3)]Gal(b1-4)GlcNAc(b1-2)Man(a1-6)]Man(b1-4)GlcNAc(b1-4)GlcNAc
# How it was run: as §1
# [9] = target: Fuc(a1-2)[Gal(a1-3)]Gal(b1-4)GlcNAc(b1-3)[Fuc(a1-2)[Gal(a1-3)]Gal(b1-4)GlcNAc(b1-6)]GalNAc
# How it was run: as §1
# [10] = target: Fuc(a1-2)[GalNAc(a1-3)]Gal(b1-4)GlcNAc(b1-2)Man
# How it was run: as §1
# [11] = target: Fuc(a1-2)[GalNAc(a1-3)]Gal(b1-4)GlcNAc(b1-3)Gal(b1-4)GlcNAc(b1-3)Gal(b1-4)GlcNAc
# How it was run: as §1
# [12] = target: Fuc(a1-3)[Gal(b1-4)]GlcNAc(b1-2)Man
# How it was run: as §1
# [13] = target: Fuc(a1-3)[Gal(b1-4)]GlcNAc(b1-2)Man(a1-3)[Fuc(a1-3)[Gal(b1-4)]GlcNAc(b1-2)Man(a1-6)]Man(b1-4)GlcNAc(b1-4)[Fuc(a1-6)]GlcNAc
# How it was run: as §1
# [14] = target: Fuc(a1-3)[Gal(b1-4)]GlcNAc(b1-3)Gal(b1-3)[Fuc(a1-4)]GlcNAc
# How it was run: as §1
# [15] = target: Fuc(a1-3)[Gal3S(b1-4)]Glc
# How it was run: as §1
# [16] = target: Gal(a1-2)Gal
# How it was run: as §1
# [17] = target: Gal(a1-3)Gal(b1-3)GlcNAc(b1-2)Man(a1-3)[Gal(a1-3)Gal(b1-3)GlcNAc(b1-2)Man(a1-6)]Man(b1-4)GlcNAc(b1-4)GlcNAc
# How it was run: as §1
# [18] = target: Gal(a1-3)Gal(b1-3)GlcNAc(b1-6)GalNAc
# How it was run: as §1
# [19] = target: Gal(b1-3)GalNAc(b1-3)Gal
# How it was run: as §1
# [20] = target: Gal(b1-3)GlcNAc(b1-2)Man(a1-3)[Gal(b1-3)GlcNAc(b1-2)Man(a1-6)]Man(b1-4)GlcNAc(b1-4)[Fuc(a1-6)]GlcNAc
# How it was run: as §1
# [21] = target: Gal(b1-3)GlcNAc(b1-3)Gal(b1-4)GlcNAc
# How it was run: as §1
# [22] = target: Gal(b1-3)GlcNAc(b1-6)[Gal(b1-3)]GalNAc
# How it was run: as §1
# [23] = target: Gal(b1-3)GlcNAc6S
# How it was run: as §1
# [24] = target: Gal(b1-4)GalNAc(a1-3)[Fuc(a1-2)]Gal(b1-4)GlcNAc
# How it was run: as §1
# [25] = target: Gal(b1-4)GlcNAc(b1-2)Man(a1-3)[Gal(b1-4)GlcNAc(b1-2)Man(a1-6)]Man(b1-4)GlcNAc(b1-4)[Fuc(a1-6)]GlcNAc
# How it was run: as §1
# [26] = target: Gal(b1-4)GlcNAc(b1-2)Man(a1-3)[Man(a1-6)]Man(b1-4)GlcNAc(b1-4)GlcNAc
# How it was run: as §1
# [27] = target: Gal(b1-4)GlcNAc(b1-3)Gal(b1-3)GlcNAc
# How it was run: as §1
# [28] = target: Gal(b1-4)GlcNAc(b1-3)Gal(b1-4)GlcNAc(b1-3)Gal(b1-4)GlcNAc(b1-2)Man(a1-3)[Gal(b1-4)GlcNAc(b1-3)Gal(b1-4)GlcNAc(b1-3)Gal(b1-4)GlcNAc(b1-2)Man(a1-6)]Man(b1-4)GlcNAc(b1-4)[Fuc(a1-6)]GlcNAc
# How it was run: as §1
binder,measurement,setting,value
GS7807G-bfa-506-18-506 (Bacteroides fragilis) (protein) ASCDKFDEINTDPDATTKVTSSLLATGLLLDITSSSASKSFIYDELLAKQMAWGESMEDYQYNVFGRSGFGGYTTLINAQKMVESVSDDNVNAYDGLAHFIKAYKIFYMSMEMGDLPYEEALQGELGLVRPKYNTQKEVMNFILSDLETAYELFSTAKDFDGDPILGGSISKWKKATTAFQLKVLMHLSKKESDADLKVKERFARIVASGSLMESNEDNLQMKYADKANTVYPFHNTNTKHAGYAMLSTMLIDKFKATGDIRMFYYAKPAKAKLNEGVTADSWDAYIGTDPSLPFEQIEKAYATEQYSGFNARYTDYPSGEPVVRLGYAEQNFILAEAAVRGWISGDASAYYKKAIRAHMEFIASNTPDEEVYHHGHPITEEAIAAFLETPAIQLSGEKEEDIEKILTQRYLASFMQHPYDVYYDYRRTGYPVLPINPATNRNTMNDRLPMRWMYPKSESDYNLEHQNEALERQFGGVDDVNKLMWILQ,glycan array binding signal (z-score),[1],0.142
same,glycan array binding signal (z-score),[2],3.91
same,glycan array binding signal (z-score),[3],0.516
same,glycan array binding signal (z-score),[4],-0.857
same,glycan array binding signal (z-score),[5],0.421
same,glycan array binding signal (z-score),[6],-0.781
same,glycan array binding signal (z-score),[7],-0.536
same,glycan array binding signal (z-score),[8],3.93
same,glycan array binding signal (z-score),[9],0.293
same,glycan array binding signal (z-score),[10],-0.111
same,glycan array binding signal (z-score),[11],-0.91
same,glycan array binding signal (z-score),[12],0.315
same,glycan array binding signal (z-score),[13],1.51
same,glycan array binding signal (z-score),[14],-0.716
same,glycan array binding signal (z-score),[15],-0.945
same,glycan array binding signal (z-score),[16],-0.863
same,glycan array binding signal (z-score),[17],4.66
same,glycan array binding signal (z-score),[18],1.31
same,glycan array binding signal (z-score),[19],-0.588
same,glycan array binding signal (z-score),[20],2.73
same,glycan array binding signal (z-score),[21],-0.493
same,glycan array binding signal (z-score),[22],-0.028
same,glycan array binding signal (z-score),[23],0.702
same,glycan array binding signal (z-score),[24],-0.448
same,glycan array binding signal (z-score),[25],2.53
same,glycan array binding signal (z-score),[26],1.4
same,glycan array binding signal (z-score),[27],0.201
same,glycan array binding signal (z-score),[28],5.99
